# Assay results reported in PubChem BioAssay (EPA / NIEHS).
# Some structures have more than one record in an assay (separate samples or runs), and their calls can disagree. Calls of active or inactive are those of the source. The calls were made as follows: active = hit-call score of the fitted dose curve at least 0.9, where 1 is the maximum; inactive = score below 0.9.
# Tests used:
# [1] = APR_HepG2_P-H2AX_72hr: Apredica 72-hour HepG2 Assay for H2AX Phosphorylation (AID 2282916); conditions: imaging, actives raise or lower the signal;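 also: phospho-histone H2A.x immunostain intensity per cell marking DNA damage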
# Summary of the method: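 HepG2 cells treated 72 h at 0.39–200 uM, 0.5% DMSO final, duplicates. Formaldehyde-fixed, Triton-permeabilised, immunostained for phospho-H2A.x with Hoechst; fluorescence imaged at 20x, bidirectional fit versus DMSO.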
# [2] = APR_HepG2_MitoMembPot_72hr: Apredica 72-hour HepG2 Assay for Mitochondrial Membrane Potential (AID 2282917); conditions: imaging, actives raise or lower the signal
# Summary of the method: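 HepG2 cells exposed 72 h to compounds at 0.39–200 uM (0.5% v/v DMSO, duplicates); MitoTracker Red CMXRos 250 nM loaded 30 min before 3.7% formaldehyde fixation, imaged by HCS fluorescence. Bidirectional fit versus DMSO.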
# [3] = APR_HepG2_MitoticArrest_72hr: Apredica 72-hour HepG2 Assay for Mitotic Arrest (AID 2282918); conditions: high-content imaging, actives raise or lower the signal
# Summary of the method: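 HepG2, 72 hr exposure, 0.39–200 uM in duplicate, 0.5% v/v DMSO final. Formaldehyde-fixed, Triton-permeabilized, anti-phospho-histone H3/FITC plus Hoechst. ArrayScan imaging at 20x; curves fit bidirectionally against DMSO baseline.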
# [4] = APR_HepG2_MicrotubuleCSK_72hr: Apredica 72-hour HepG2 Assay for Microtubule CSK Stabilty (AID 2282919); conditions: HepG2 microtubule cytoskeleton, high-content imaging, actives raise or lower the signal
# Summary of the method: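 HepG2 human liver cells were dosed for 72 h at ten concentrations from 0.39 to 200 uM in duplicate (0.5% v/v DMSO final). Fixed, permeabilized cells were immunostained for alpha-tubulin (Cy5) with a Hoechst counterstain and imaged at 20x.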
# [5] = APR_HepG2_P-H2AX_24hr: Apredica 24-hour HepG2 Assay for H2AX Phosphorylation (AID 2282920); conditions: high-content imaging, actives raise or lower the signal
# Summary of the method: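 HCS fluorescence imaging of phospho-H2A.x immunostain (with Hoechst 33342 nuclear counterstain) in HepG2 after 24 hr compound exposure; 10 concentrations, 0.39–200 uM, duplicate wells, 0.5% v/v DMSO. Gain or loss of signal fitted relative to DMSO baseline.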
# [6] = APR_HepG2_StressKinase_72hr: Apredica 72-hour HepG2 Assay for Stress Kinase (AID 2282921); conditions: HepG2 stress kinase (phospho-c-Jun) imaging, actives raise or lower the signal
# Summary of the method: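 HepG2 cells treated 72 hr with 0.39–200 uM compound, 0.5% v/v DMSO, duplicate wells. After formaldehyde fixation and Triton permeabilization, stained with anti-phospho-c-Jun (1:500) and Cy3 secondary, imaged at 20x. Fitted in both directions against DMSO.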
# [7] = APR_HepG2_StressKinase_24hr: Apredica 24-hour HepG2 Assay for Stress Kinase (AID 2282922); conditions: HepG2 stress kinase (phospho-c-Jun) imaging, actives raise or lower the signal
# Summary of the method: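 HepG2 cells exposed 24 hr to compound at 0.39–200 uM (10 concentrations, duplicate), 0.5% v/v DMSO final. Fixed in 3.7% formaldehyde, permeabilized with Triton X-100, immunolabeled for phospho-c-Jun with Hoechst 33342; HCS fluorescence imaging, bidirectional fit versus DMSO.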
# [8] = APR_HepG2_p53Act_72hr: Apredica 72-hour HepG2 Assay for p53 Activation (AID 2282923); conditions: high-content imaging, actives raise or lower the signal;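 also: average cellular p53 protein immunofluorescence intensity in HepG2 cells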
# Summary of the method: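 HepG2 cells exposed 72 h to 0.39–200 uM in 0.5% DMSO, duplicates. Fixed, permeabilized cells immunostained for p53 (Cy5) with Hoechst; imaged at 20x, fluorescence analyzed bidirectionally against DMSO.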
# [9] = APR_HepG2_MitoMass_72hr: Apredica 72-hour HepG2 Assay for Mitochondrial Mass (AID 2282924); conditions: high-content imaging, actives raise or lower the signal;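 also: MitoTracker Red CMXRos stain intensity per cell imaged as mitochondrial mass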
# Summary of the method: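 HepG2 cells were exposed for 72 hr to compounds at 0.39–200 uM (ten concentrations, duplicate, 0.5% v/v DMSO final). Live cells were stained with 250 nM MitoTracker Red CMXRos for 30 min, then fixed in 3.7% formaldehyde and imaged by HCS fluorescence.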
# [10] = APR_HepG2_NuclearSize_72hr: Apredica 72-hour HepG2 Assay for Nuclear Size (AID 2282925); conditions: high-content imaging, actives raise or lower the signal
# Summary of the method: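 HepG2 cells were exposed to compounds at ten concentrations from 0.39 to 200 uM (duplicate, 0.5% DMSO final) for 72 hr. After fixation in 3.7% formaldehyde, nuclei were stained with Hoechst 33342 (2 ug/mL) and imaged at 20x.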
# [11] = ATG_CRE_CIS: Attagene CIS-FACTORIAL HepG2 Assay for human cAMP Responsive Element (CRE) binding protein 3 (AID 2282926); conditions: HepG2 CRE cis-reporter, Attagene multiplexed mRNA; actives raise or lower the signal
# Summary of the method: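 Endogenous CRE-binding activity in HepG2 is reported through a cis-regulated transfected reporter. Following a day of exposure, mRNA levels are determined by reverse transcription PCR and fluorescent fragment analysis; fits run in both directions versus DMSO.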
# [12] = biological target: CCAAT/enhancer-binding protein beta (Homo sapiens) (UniProt P17676); assay: ATG_C_EBP_CIS: Attagene CIS-FACTORIAL HepG2 Assay for human CCAAT/Enhancer Binding Protein (C/EBP) beta (AID 2282927); conditions: HepG2 Attagene cis-factorial transcription factor reporter; actives raise or lower the signal
# Summary of the method: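 Following a 24 h incubation with test chemical, transfected HepG2 cells yielded RNA whose reporter transcripts were quantified by RT-PCR and fluorescent capillary electrophoresis, with DMSO serving as baseline for bidirectional fitting.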
# [13] = ATG_CMV_CIS: Attagene CIS-FACTORIAL HepG2 Assay for human CMV (Internal Marker) (AID 2282928); conditions: HepG2 CMV promoter reporter, transcription factor profiling; actives raise or lower the signal;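 also: endpoint acts as a background internal control marker rather than a target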
# Summary of the method: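 CMV internal-marker background readout in transiently transfected HepG2 cells bearing cis-regulated reporter units. Reporter mRNA is measured 24 h after dosing by RT-PCR and capillary electrophoresis, with bidirectional fitting against DMSO.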
# [14] = ATG_DR4_LXR_CIS: Attagene CIS-FACTORIAL HepG2 Assay for human Liver X Receptor (LXR), DR4 submotif (AID 2282929); conditions: HepG2 Attagene DR4 cis-reporter, mRNA transcription; actives raise or lower the signal
# Summary of the method: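 Readout: reporter transcript fluorescence after RT-PCR and capillary electrophoresis, fitted bidirectionally against DMSO controls. Human HepG2 liver cells carried transiently transfected multiplexed reporter constructs; endogenous transcription factor activity measured 24 h post-dosing.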
# [15] = biological target: Aryl hydrocarbon receptor (Homo sapiens) (UniProt P35869); assay: ATG_Ahr_CIS: Attagene CIS-FACTORIAL HepG2 Assay for human Aryl Hydrocarbon Receptor (Ahr) (AID 2282930); conditions: HepG2 AhR cis-factorial reporter transcription; actives raise or lower the signal
# Summary of the method: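 Values derive from bidirectional fitting against DMSO negative control. Underlying signal: cis-element reporter mRNA in transiently transfected HepG2, harvested 24 h post-dose and measured by RT-PCR plus capillary electrophoresis.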
# [16] = ATG_AP_1_CIS: Attagene CIS-FACTORIAL HepG2 Assay for human Activator Protein 1 (AP-1) (AID 2282931); conditions: HepG2 Attagene cis-factorial AP-1 reporter mRNA; actives raise or lower the signal
# Summary of the method: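 Reporter transcripts were measured 24 h after dosing by RT-PCR and capillary electrophoresis of fluorescent fragments. Cells: HepG2 carrying transfected cis-regulated reporter constructs reading endogenous factor activity. Gain or loss fitted against DMSO.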
# [17] = ATG_AP_2_CIS: Attagene CIS-FACTORIAL HepG2 Assay for human Activator Protein 2 (AP-2) (AID 2282932); conditions: HepG2 AP-2 cis-reporter, Attagene transcription factor profiling; actives raise or lower the signal
# Summary of the method: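 Bidirectional curve fitting against DMSO was applied to reporter mRNA signals from HepG2 cells 24 h after dosing. Cis-promoter reporter units, transiently transfected, were read by RT-PCR plus capillary electrophoresis.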
# [18] = ATG_BRE_CIS: Attagene CIS-FACTORIAL HepG2 Assay for human Bone Morphogenetic Protein (BMP) Response Element (BRE) (AID 2282933); conditions: HepG2 BMP response element reporter, Attagene transcription factor profiling; actives raise or lower the signal
# Summary of the method: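 A HepG2 multiplex reporter system measured inducible reporter mRNA 24 h post-dosing. Detection: RT-PCR, 6-FAM primer extension, HpaI digestion, capillary electrophoresis. Activity fitted bidirectionally relative to DMSO.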
# [19] = biological target: Retinoic acid receptor alpha (Homo sapiens) (UniProt P10276); assay: ATG_DR5_RAR_CIS: Attagene CIS-FACTORIAL HepG2 Assay for human Retinoic Acid Receptor Alpha (RARE), DR5 submotif (AID 2282934); conditions: HepG2 Attagene cis-factorial RARE DR5 reporter, mRNA; actives raise or lower the signal;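 as to AC50: reporter responds to endogenous RAR alpha beta and gamma in HepG2 not RARA alone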
# Summary of the method: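 Endpoint fitted in both directions relative to DMSO as negative control. It reflects DR5 cis-element reporter mRNA induction in transiently transfected HepG2 cells, measured 24 h after dosing through RT-PCR and fluorescent capillary electrophoresis.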
# [20] = biological target: Transcription factor E2F1 (Homo sapiens) (UniProt Q01094); assay: ATG_E2F_CIS: Attagene CIS-FACTORIAL HepG2 Assay for human E2F Transcription Factor 1 (AID 2282935); conditions: HepG2 Attagene cis-reporter, E2F reporter RNA transcripts; actives raise or lower the signal
# Summary of the method: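 Multiplexed cis-reporter assay: HepG2, transient transfection, 24 h dosing, mRNA quantitation by labeled RT-PCR and CE.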
# Sequence of Retinoic acid receptor alpha (Homo sapiens) (P10276 whole entry, looked up): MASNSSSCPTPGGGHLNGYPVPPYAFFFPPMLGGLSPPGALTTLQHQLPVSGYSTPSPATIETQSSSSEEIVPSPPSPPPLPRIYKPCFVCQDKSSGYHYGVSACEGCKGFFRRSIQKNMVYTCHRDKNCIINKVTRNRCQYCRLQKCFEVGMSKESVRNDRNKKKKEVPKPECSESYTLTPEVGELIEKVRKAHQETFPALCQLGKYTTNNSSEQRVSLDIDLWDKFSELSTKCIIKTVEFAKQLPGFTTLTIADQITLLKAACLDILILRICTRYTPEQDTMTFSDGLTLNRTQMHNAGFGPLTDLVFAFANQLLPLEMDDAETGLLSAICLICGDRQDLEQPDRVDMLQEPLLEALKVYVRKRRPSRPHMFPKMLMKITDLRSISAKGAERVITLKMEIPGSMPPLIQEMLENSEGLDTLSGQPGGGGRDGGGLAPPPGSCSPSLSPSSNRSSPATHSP
# Sequence of Aryl hydrocarbon receptor (Homo sapiens) (P35869 whole entry, looked up): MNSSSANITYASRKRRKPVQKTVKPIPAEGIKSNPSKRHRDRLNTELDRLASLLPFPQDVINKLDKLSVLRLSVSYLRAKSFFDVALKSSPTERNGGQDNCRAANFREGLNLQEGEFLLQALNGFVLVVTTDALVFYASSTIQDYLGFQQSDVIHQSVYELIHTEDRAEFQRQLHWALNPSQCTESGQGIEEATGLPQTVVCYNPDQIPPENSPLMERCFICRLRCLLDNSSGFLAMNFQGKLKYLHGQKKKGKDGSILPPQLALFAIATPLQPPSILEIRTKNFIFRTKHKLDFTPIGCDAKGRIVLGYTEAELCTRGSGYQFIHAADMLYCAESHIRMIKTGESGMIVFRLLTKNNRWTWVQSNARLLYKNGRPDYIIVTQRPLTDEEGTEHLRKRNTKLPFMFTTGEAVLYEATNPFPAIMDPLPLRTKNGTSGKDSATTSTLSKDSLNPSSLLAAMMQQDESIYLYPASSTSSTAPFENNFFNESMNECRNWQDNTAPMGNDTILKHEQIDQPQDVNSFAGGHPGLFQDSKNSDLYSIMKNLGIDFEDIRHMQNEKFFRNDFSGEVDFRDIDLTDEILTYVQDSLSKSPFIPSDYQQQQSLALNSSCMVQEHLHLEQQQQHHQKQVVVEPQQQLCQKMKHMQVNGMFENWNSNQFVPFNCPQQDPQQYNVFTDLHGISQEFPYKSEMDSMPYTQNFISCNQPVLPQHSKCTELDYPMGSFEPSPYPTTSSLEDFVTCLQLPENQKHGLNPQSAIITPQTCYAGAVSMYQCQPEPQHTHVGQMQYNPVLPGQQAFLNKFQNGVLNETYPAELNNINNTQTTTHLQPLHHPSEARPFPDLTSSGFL
# Sequence of CCAAT/enhancer-binding protein beta (Homo sapiens) (P17676 whole entry, looked up): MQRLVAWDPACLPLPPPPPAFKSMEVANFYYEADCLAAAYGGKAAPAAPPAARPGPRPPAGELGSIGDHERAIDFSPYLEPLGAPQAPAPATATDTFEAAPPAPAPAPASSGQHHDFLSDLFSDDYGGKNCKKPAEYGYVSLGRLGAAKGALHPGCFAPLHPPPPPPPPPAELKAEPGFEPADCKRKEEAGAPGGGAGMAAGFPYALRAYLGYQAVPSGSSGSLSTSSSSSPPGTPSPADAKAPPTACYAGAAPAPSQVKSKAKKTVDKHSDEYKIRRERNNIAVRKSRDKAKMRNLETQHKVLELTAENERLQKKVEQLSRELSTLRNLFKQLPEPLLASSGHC
# Sequence of Transcription factor E2F1 (Homo sapiens) (Q01094 whole entry, looked up): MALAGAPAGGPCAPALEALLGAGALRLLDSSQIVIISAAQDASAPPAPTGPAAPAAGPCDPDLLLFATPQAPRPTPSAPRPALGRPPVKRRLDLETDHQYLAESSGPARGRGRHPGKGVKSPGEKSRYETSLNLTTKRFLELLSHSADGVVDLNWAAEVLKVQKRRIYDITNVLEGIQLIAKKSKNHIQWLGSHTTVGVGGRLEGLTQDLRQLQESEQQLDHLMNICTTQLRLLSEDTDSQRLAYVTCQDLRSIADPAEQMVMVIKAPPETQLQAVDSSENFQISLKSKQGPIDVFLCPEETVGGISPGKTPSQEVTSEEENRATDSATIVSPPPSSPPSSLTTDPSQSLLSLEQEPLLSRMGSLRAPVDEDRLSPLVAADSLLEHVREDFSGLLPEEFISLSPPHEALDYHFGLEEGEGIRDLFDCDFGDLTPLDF
smiles,measurement,setting,value
CC(c1ccc(O)cc1)(c1ccc(O)cc1)c1ccc(O)cc1,AC50,[1],95.4 µM (active)
same,outcome,[2],inactive
same,AC50,[3],105 µM (active)
same,outcome,[4],inactive
same,AC50,[5],111 µM (active)
same,outcome,[6],inactive
same,outcome,[7],inactive
same,AC50,[8],110 µM (active)
same,AC50,[9],170 µM (active)
same,AC50,[10],105 µM (active)
same,AC50,[11],8.32 µM (active)
same,outcome,[12],inactive
same,AC50,[13],20.2 µM (active)
same,AC50,[14],7.38 µM (active)
same,outcome,[15],inactive
same,AC50,[16],17.9 µM (active)
same,AC50,[17],18.1 µM (active)
same,AC50,[18],18.3 µM (active)
same,outcome,[19],inactive
same,outcome,[20],inactive
O=C(O)C(F)(F)C(F)(F)C(F)(F)C(F)(F)C(F)(F)F,outcome,[1],inactive
same,outcome,[2],inactive
same,outcome,[3],inactive
same,outcome,[4],inactive
same,outcome,[5],inactive
same,outcome,[6],inactive
same,outcome,[7],inactive
same,outcome,[8],inactive
same,outcome,[9],inactive
same,outcome,[10],inactive
same,outcome,[11],inactive
same,outcome,[12],inactive
same,outcome,[13],inactive
same,outcome,[14],inactive
same,outcome,[16],inactive
same,outcome,[17],inactive
same,outcome,[18],inactive
same,outcome,[19],inactive
same,outcome,[20],inactive
CCSC(=O)N(CC)C1CCCCC1,outcome,[1],inactive
same,outcome,[2],inactive
same,outcome,[3],inactive
same,outcome,[4],inactive
same,outcome,[5],inactive
same,outcome,[6],inactive
same,outcome,[7],inactive
same,outcome,[9],inactive
same,outcome,[10],inactive
same,outcome,[11],inactive
same,outcome,[12],inactive
same,outcome,[13],inactive
same,outcome,[14],inactive
same,outcome,[15],inactive
same,outcome,[16],inactive
same,outcome,[17],inactive
same,outcome,[18],inactive
same,outcome,[20],inactive
ClC1=C(Cl)[C@]2(Cl)[C@@H]3[C@@H]4C[C@@H]([C@H]5O[C@@H]45)[C@@H]3[C@@]1(Cl)C2(Cl)Cl,AC50,[1],41 µM (active)
same,outcome,[2],inactive
same,AC50,[3],32.6 µM (active)
same,outcome,[4],inactive
same,outcome,[5],inactive
same,outcome,[7],inactive
same,outcome,[8],inactive
same,outcome,[9],inactive
same,outcome,[10],inactive
same,outcome,[11],inactive
same,outcome,[12],inactive
same,outcome,[13],inactive
same,AC50,[14],16.7 µM (active)
same,outcome,[16],inactive
same,outcome,[17],inactive
same,outcome,[18],inactive
same,AC50,[19],0.571 µM (active)
same,outcome,[20],inactive
O=S(=O)(O)C(F)(F)C(F)(F)C(F)(F)C(F)(F)F,outcome,[1],inactive
same,outcome,[2],inactive
same,outcome,[3],inactive
same,outcome,[4],inactive
same,outcome,[5],inactive
same,outcome,[7],inactive
same,outcome,[8],inactive
same,outcome,[9],inactive
same,outcome,[10],inactive
same,outcome,[11],inactive
same,outcome,[12],inactive
same,outcome,[13],inactive
same,outcome,[14],inactive
same,AC50,[15],110 µM (active)
same,outcome,[15],inactive
same,outcome,[16],inactive
same,outcome,[17],inactive
same,outcome,[18],inactive
same,outcome,[19],inactive
same,outcome,[20],inactive
ClC1=C(Cl)[C@]2(Cl)[C@@H]3[C@H]4C[C@H]([C@@H]5O[C@H]45)[C@@H]3[C@@]1(Cl)C2(Cl)Cl,outcome,[2],inactive
same,outcome,[3],inactive
same,outcome,[4],inactive
same,outcome,[5],inactive
same,outcome,[6],inactive
same,outcome,[7],inactive
same,outcome,[8],inactive
same,outcome,[9],inactive
same,outcome,[10],inactive
same,outcome,[11],inactive
same,outcome,[12],inactive
same,outcome,[13],inactive
same,AC50,[14],5.08 µM (active)
same,outcome,[15],inactive
same,outcome,[16],inactive
same,outcome,[17],inactive
same,outcome,[18],inactive
same,AC50,[19],1.14 µM (active)
same,outcome,[20],inactive
